Screening results deposited in PubChem BioAssay by several laboratories.
Only some compounds are listed: those with a hit (about 2.3% of all), similar ones and a draw of the others.
MCL1 BIM primary = inhibitors of human MCL1 binding to BIM-BH3 peptide. Q07820. GST-MCL1 / FITC-Bim-BH3 fluorescence polarization. inhibition, % at 10.9 µM. 0.68% of 320,000 active;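 active = inhibition above the mean inhibition of all tested compounds plus 3 SD, set per campaign, cut at about 40% in these data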;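 note: 0% = DMSO wells and 100% = unlabeled Bim-BH3 peptide control; higher means more loss of mP so more displacement of Bim peptide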
GLD-1 TGE inh = GLD-1-TGE RNA interaction inhibition (C. elegans); AID 2280; purified GLD-1 + fluorescein TGE RNA, fluorescence polarization; Q17339; inhibition, % at 5.96 µM; 0.44% of 320,000 active;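 active = percent inhibition above a per-plate cutoff, the plate mean of test compounds plus 3 SD, cut at about 30% in these data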;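 note: 0% = DMSO wells with GLD-1 and probe and 100% = wells lacking GLD-1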
Mcl1-Noxa inh = Mcl-1/Noxa interaction inhibition | inhibition, % at 21.7 µM | Q07820 | 1.5% of 220,000 active | TR-FRET Mcl-1/Noxa peptide binding, 2 h;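 active = compounds that cut the protein-peptide binding signal by more than 50% relative to plate controls in a single-dose test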;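 note: His-tagged Mcl-1 with rhodamine Noxa BH3 peptide and terbium anti-His antibody; 0% = Mcl-1 plus Noxa peptide wells and 100% = peptide-only wells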
Mcl-1 Bim block = disrupts Bim peptide binding to human Mcl-1. Bead-based flow cytometry, Bim peptide-Mcl-1 binding. AID 1009. 0.1% of 190,000 active. inhibition, % at 10 µM; in the data active = inhibition above about 40%;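 note: 0% = no compound tracer wells and 100% = peptide blocker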
Mcl1 Bid PPI = disrupts binding of human Mcl-1 to Bid peptide. TR-FRET Mcl-1/Bid-Dy647 peptide binding, 1536-well. Q07820. AID 1021. inhibition, % at 21.7 µM. 0.97% of 220,000 active;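 active = compounds that cut the binding signal by more than half at the single screening dose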;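 note: His-tagged Mcl-1 with europium anti-His antibody binding Bid BH3 peptide; 0% = Mcl-1 plus peptide wells and 100% = peptide-only wells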
BCLXL inh = inhibitors of human Bcl-xL | Q07817 | GST-Bcl-xL / FITC-Bim BH3 peptide fluorescence polarization | inhibition, % at 10.9 µM | 0.7% of 320,000 active;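 active = inhibition above the mean of all tested compounds plus 3 SD, cutoff set per campaign, cut at about 30% in these data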;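 note: 0% = DMSO wells and 100% = unlabeled Bim-BH3 peptide competitor; inhibitors lower millipolarization by displacing the labeled peptide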
Target sequence (Q07817 whole entry, looked up): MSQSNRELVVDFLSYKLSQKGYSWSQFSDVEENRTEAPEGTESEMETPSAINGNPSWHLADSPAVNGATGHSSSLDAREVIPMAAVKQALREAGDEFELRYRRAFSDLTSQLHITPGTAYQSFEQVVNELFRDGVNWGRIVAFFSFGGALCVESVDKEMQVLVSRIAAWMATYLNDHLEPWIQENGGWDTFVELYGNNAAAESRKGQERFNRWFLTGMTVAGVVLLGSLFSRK
The depositor's hits bear a star; . = no result shown.

SMILES	MCL1 BIM primary	GLD-1 TGE inh	Mcl1-Noxa inh	Mcl-1 Bim block	Mcl1 Bid PPI	BCLXL inh
C=CC1=C2C=C(C3CC3)N(C3CC3)C=C2C(=O)C(C)(OC(=O)c2ccco2)C1=O (configuration not stated)	28	16	.	.	.	31*
O=[N+]([O-])c1cccc(-c2ccc(C(=S)N3CCOCC3)o2)c1	11	1	-5	-4	-78	5
CC1CCN(S(=O)(=O)c2cc(C(=O)NC3(C)CCS(=O)(=O)C3)ccc2Br)CC1 (configuration not stated)	3	1	.	.	.	1
CCOC(=O)n1c(O)c(N=NC(N)=S)c2cc(C)ccc21	3	7	-45	.	-155	7
O=C(Nc1ccc(Br)cc1)c1ccc(N2C(=O)C3CC=CCC3C2=O)cc1 (configuration not stated)	7	3	59*	0	-33	3
Nc1[nH]n2c(=O)cc(-c3ccccc3)nc2c1N=Nc1ccc2c(c1)OCO2	13	4	60*	3	-57	2
COC(=O)CCCC1=CC2=CC(=O)C(C)(OC(=O)c3cccs3)C(=O)C2=CN1c1ccc(OC)cc1 (configuration not stated)	14	1	-31	.	-66	15
Cc1cc(C)c(Nc2cc(S(=O)(=O)O)c(N)c3c2C(=O)c2ccccc2C3=O)c(C)c1	52*	11	107*	-2	94*	31*
CCCN1CCN(c2nc(-c3cccs3)nc3ccccc23)CC1	6	3	53*	-2	-11	4
Oc1ccc(/C=N/NC(=S)Nc2cccnc2)cc1O	47*	-1	59*	-2	-58	14
COc1cccc(/C=N/n2c(SC)nnc2-c2ccccc2)c1O	8	-3	51*	0	-98	10
CC1OC23CCCCC2C(C#N)(C(=N)O3)C1(C#N)C#N (configuration not stated)	21	15	7	2	-15	26
O=c1c2c(nc3cc(-c4ccccc4)[nH]n13)CCS2	7	4	61*	0	-82	5
COc1ccccc1NC(=O)N1CCCC1C(=O)NCc1ccccc1Cl (configuration not stated)	-2	4	.	.	.	4
COc1ccc(NC(=O)c2ccco2)cc1NC(=O)c1ccco1	3	6	-23	41*	0	10
COc1ccc2c(c1OC)C(=O)N1C(C(=O)O)Cc3c([nH]c4ccccc34)C21 (configuration not stated)	47*	21	7	-2	-2	48*
CC1COC(Cn2c3ccccc3c3ccccc32)O1 (configuration not stated)	2	8	18	.	61*	5
N/C(=N\N=C/c1ccc(F)cc1)N/N=C\c1ccc(F)cc1	12	-2	.	.	.	2
CCOC(=O)C1=CC[C@H]2c3c(c4ccccc4n3C)C(=O)C1N2C(=O)OC(C)(C)C	-3	-5	.	.	.	1
COc1c(-c2ccc(O)c(O)c2)oc2cc(O)cc(O)c2c1=O	-5	10	56*	.	-61	0
CC(=O)Nc1ccc(C)c(NC(=S)Nc2ccc(F)cc2)c1	9	14	16	.	-31	6
COc1ccc(-n2c(Cc3cccn3C)nnc2SCC(=O)NCc2ccc(F)cc2)cc1	-2	-5	-24	-5	-24	-1
COc1cc(-c2nc(-c3ccc4c(c3)-c3ccccc3S4(=O)=O)c(-c3ccccc3)[nH]2)cc(OC)c1O	8	2	58*	2	10	5
Cc1cc2nc3c(=O)[nH]c(=O)[nH]c3nc2c([N+](=O)[O-])c1N	.	.	71*	14	-46	.
COc1ccc(CNC(=O)CSc2nnc3c(n2)[nH]c2ccccc23)cc1	5	-1	.	.	.	-1
Cc1[nH]n2c(=O)c3c(nc2c1-c1ccccc1)CCCC3	2	1	19	-3	-10	2
NS(=O)(=O)c1ccc(NC(=O)C2Cc3ccccc3CN2C(=O)c2ccco2)cc1 (configuration not stated)	15	-1	.	.	.	38*
COCCNC(=O)CCCCCn1c(=S)[nH]c2ccccc2c1=O	-1	8	18	1	-70	5
O=c1cc(CSc2nnc(-c3cccs3)n2Cc2ccccc2)nc2sc3ccccc3n12	21	1	59*	-1	-97	0
CC1CCN(C(=O)CCc2nnc3ccc(NCCCN4CCCC4=O)nn23)CC1	3	13	.	.	.	4
